Experimental data reported in PMC7862700, “An all-to-all approach to the identification of sequence-specific readers for epigenetic DNA modifications on cytosine”.

How the values were obtained:
Assay in all cases: DAPPL (digital affinity profiling via proximity ligation, sequencing); 10 mM Tris-HCl pH 7.5, 50 mM NaCl, 1 mM DTT, 4% glycerol, room temperature, 30 min; GST-TFs on glutathione beads, 16-mer random dsDNA library, 0.1% formaldehyde crosslink after washing; high values mean tight binding
Conditions in all cases: protein: recombinant; tags: N-terminal GST; dsDNA, one strand shown
[1] = biological target: T1, FLI1 (Homo sapiens, UniProt Q01543 1-452)
T1 sequence: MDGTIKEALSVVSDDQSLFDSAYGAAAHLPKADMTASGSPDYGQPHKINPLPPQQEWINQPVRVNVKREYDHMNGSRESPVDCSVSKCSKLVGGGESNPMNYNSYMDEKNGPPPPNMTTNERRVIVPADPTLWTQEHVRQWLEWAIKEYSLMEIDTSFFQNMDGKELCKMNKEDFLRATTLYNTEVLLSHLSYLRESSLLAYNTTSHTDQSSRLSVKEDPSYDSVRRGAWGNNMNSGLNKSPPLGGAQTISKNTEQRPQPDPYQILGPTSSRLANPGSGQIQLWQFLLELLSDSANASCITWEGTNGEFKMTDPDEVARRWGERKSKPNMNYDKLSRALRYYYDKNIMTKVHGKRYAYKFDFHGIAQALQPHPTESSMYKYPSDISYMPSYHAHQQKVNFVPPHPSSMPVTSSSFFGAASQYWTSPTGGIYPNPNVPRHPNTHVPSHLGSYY
Summary of the method: (§1)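 After expression in yeast as GST fusions, human transcription factors were bound to glutathione beads, DNA-barcoded and mixed with a tag-only sample. The pools were incubated with 200 nmole of a 16-mer random double-stranded DNA library in Tris/NaCl/DTT/glycerol buffer (30 min, room temperature), washed and crosslinked with 0.1% formaldehyde. Proximity ligation with BsaI/T4 ligase ran for 1 h at 37 °C, before PCR amplification and sequencing on an Illumina NextSeq500. Binding signal is a hexamer's read frequency for a factor divided by its frequency for the tag-only sample.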

[2] = biological target: T2, ELK1 (Homo sapiens, UniProt P19419 1-428)
T2 sequence: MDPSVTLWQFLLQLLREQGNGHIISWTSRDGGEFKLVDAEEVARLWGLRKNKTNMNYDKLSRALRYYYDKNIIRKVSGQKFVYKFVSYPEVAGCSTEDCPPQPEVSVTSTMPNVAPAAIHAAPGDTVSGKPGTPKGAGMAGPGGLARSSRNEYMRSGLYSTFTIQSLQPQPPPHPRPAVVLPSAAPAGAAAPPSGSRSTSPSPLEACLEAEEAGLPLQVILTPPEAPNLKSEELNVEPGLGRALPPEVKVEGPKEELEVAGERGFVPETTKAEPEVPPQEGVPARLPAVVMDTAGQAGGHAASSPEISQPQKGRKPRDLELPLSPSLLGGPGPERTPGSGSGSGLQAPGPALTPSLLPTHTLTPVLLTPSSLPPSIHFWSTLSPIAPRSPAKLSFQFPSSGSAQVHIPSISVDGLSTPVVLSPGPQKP
Summary of the method: as §1

[3] = biological target: T3, GABPA (Homo sapiens, UniProt Q06546 1-454)
T3 sequence: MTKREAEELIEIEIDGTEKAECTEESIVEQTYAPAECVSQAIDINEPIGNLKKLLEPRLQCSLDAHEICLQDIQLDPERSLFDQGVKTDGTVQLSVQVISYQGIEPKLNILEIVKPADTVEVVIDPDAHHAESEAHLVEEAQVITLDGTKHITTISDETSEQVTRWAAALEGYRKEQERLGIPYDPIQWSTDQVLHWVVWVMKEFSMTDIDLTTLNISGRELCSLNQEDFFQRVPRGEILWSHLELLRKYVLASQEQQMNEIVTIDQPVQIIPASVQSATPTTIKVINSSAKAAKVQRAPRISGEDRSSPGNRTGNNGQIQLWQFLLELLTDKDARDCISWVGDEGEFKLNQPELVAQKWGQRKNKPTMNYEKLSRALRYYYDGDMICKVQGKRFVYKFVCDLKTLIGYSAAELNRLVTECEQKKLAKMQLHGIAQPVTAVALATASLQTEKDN
Summary of the method: as §1

[4] = biological target: T4, ERG (Homo sapiens, UniProt P11308 1-479)
T4 sequence: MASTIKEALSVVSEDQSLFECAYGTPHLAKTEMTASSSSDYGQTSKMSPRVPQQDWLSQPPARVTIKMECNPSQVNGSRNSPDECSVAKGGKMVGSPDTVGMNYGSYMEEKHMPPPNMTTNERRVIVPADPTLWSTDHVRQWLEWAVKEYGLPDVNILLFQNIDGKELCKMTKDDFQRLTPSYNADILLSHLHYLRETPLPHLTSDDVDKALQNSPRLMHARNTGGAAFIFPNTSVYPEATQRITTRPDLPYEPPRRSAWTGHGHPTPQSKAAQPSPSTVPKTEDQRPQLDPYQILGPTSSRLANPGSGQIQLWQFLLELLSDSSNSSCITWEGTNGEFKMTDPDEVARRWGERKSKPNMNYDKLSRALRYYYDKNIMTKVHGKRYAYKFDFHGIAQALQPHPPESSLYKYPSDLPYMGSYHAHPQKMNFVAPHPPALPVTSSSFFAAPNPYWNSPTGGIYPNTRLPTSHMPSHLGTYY
Summary of the method: as §1

[5] = biological target: ELF1 (Homo sapiens, UniProt P32519 1-619)
Summary of the method: as §1

[6] = biological target: T5, EHF (Homo sapiens, UniProt Q9NZC4 1-300)
T5 sequence: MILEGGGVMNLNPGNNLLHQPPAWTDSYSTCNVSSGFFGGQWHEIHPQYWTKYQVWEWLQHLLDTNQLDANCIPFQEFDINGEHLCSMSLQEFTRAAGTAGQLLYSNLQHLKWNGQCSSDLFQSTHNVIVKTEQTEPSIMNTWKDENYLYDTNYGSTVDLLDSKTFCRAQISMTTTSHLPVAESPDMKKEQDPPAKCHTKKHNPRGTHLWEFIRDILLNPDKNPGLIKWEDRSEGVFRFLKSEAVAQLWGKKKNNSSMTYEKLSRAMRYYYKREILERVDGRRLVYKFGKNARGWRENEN
Summary of the method: as §1

[7] = biological target: SPI1 (Homo sapiens, UniProt P17947 1-270)
Summary of the method: as §1

[8] = biological target: SPIB (Homo sapiens, UniProt Q01892 1-262)
Summary of the method: as §1

[9] = biological target: T6, ELK3 (Homo sapiens, UniProt P41970 1-407)
T6 sequence: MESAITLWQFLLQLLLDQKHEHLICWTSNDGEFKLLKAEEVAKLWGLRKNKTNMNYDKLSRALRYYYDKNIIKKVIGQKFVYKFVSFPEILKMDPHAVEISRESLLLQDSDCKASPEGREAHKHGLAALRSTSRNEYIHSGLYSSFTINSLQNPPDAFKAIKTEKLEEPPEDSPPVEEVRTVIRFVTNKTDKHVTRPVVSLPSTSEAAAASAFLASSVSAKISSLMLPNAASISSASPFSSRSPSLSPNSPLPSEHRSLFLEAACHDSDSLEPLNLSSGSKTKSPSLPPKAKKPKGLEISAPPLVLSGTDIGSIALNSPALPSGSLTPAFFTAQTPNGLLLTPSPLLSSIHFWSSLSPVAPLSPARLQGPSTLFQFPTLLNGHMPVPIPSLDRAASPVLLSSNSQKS
Summary of the method: as §1

ELF1, sequence (P32519 whole entry): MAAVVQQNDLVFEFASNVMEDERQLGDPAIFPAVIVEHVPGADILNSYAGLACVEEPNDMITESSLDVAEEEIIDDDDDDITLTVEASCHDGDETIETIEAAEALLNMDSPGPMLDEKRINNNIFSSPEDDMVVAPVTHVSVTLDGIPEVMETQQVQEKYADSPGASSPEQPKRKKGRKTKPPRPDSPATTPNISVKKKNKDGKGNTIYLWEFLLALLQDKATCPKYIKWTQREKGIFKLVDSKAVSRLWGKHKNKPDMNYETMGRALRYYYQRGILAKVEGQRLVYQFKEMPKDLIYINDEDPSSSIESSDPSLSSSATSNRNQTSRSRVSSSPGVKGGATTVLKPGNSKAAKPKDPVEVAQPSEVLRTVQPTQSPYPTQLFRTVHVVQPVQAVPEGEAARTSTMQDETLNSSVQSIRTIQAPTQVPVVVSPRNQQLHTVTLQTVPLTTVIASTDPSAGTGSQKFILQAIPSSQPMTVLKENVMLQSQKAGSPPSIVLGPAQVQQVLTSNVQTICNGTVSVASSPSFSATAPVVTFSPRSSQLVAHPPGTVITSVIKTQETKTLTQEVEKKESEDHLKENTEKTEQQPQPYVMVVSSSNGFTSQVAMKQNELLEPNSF
SPIB, sequence (Q01892 whole entry): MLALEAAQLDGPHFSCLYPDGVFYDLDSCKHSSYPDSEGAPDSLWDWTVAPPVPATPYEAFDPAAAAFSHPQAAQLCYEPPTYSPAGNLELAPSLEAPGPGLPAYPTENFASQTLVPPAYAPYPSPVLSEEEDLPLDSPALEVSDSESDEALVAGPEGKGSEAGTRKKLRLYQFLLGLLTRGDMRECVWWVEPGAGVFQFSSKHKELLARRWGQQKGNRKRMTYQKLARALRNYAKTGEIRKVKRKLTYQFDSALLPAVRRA

Row | Sequence | binding signal [1] | binding signal [2] | binding signal [3] | binding signal [4] | binding signal [5] | binding signal [6] | binding signal [7] | binding signal [8] | binding signal [9]
1 | CGAATT | 1.13 fold enrichment (6-mer frequency, TF over GST control) | 1.1 fold enrichment (6-mer frequency, TF over GST control) | 1.27 fold enrichment (6-mer frequency, TF over GST control) | 1.23 fold enrichment (6-mer frequency, TF over GST control) | 1.2 fold enrichment (6-mer frequency, TF over GST control) | 1.19 fold enrichment (6-mer frequency, TF over GST control) | 1.22 fold enrichment (6-mer frequency, TF over GST control) | 1.23 fold enrichment (6-mer frequency, TF over GST control) | 1.23 fold enrichment (6-mer frequency, TF over GST control)
2 | CACATC | 1.39 fold enrichment (6-mer frequency, TF over GST control) | 1.45 fold enrichment (6-mer frequency, TF over GST control) | 1.33 fold enrichment (6-mer frequency, TF over GST control) | 1.64 fold enrichment (6-mer frequency, TF over GST control) | 1.4 fold enrichment (6-mer frequency, TF over GST control) | 1.5 fold enrichment (6-mer frequency, TF over GST control) | 1.37 fold enrichment (6-mer frequency, TF over GST control) | 1.46 fold enrichment (6-mer frequency, TF over GST control) | 1.61 fold enrichment (6-mer frequency, TF over GST control)
3 | ACCCTC | 1.2 fold enrichment (6-mer frequency, TF over GST control) | 1.27 fold enrichment (6-mer frequency, TF over GST control) | 1.15 fold enrichment (6-mer frequency, TF over GST control) | 1.1 fold enrichment (6-mer frequency, TF over GST control) | 1.13 fold enrichment (6-mer frequency, TF over GST control) | 1.1 fold enrichment (6-mer frequency, TF over GST control) | 1.12 fold enrichment (6-mer frequency, TF over GST control) | 1.14 fold enrichment (6-mer frequency, TF over GST control) | 1.31 fold enrichment (6-mer frequency, TF over GST control)
4 | GCTCAT | 1.23 fold enrichment (6-mer frequency, TF over GST control) | 1.29 fold enrichment (6-mer frequency, TF over GST control) | 1.23 fold enrichment (6-mer frequency, TF over GST control) | 1.32 fold enrichment (6-mer frequency, TF over GST control) | 1.36 fold enrichment (6-mer frequency, TF over GST control) | 1.26 fold enrichment (6-mer frequency, TF over GST control) | 1.21 fold enrichment (6-mer frequency, TF over GST control) | 1.31 fold enrichment (6-mer frequency, TF over GST control) | 1.16 fold enrichment (6-mer frequency, TF over GST control)
5 | TGATGA | 1.38 fold enrichment (6-mer frequency, TF over GST control) | 1.39 fold enrichment (6-mer frequency, TF over GST control) | 1.46 fold enrichment (6-mer frequency, TF over GST control) | 1.28 fold enrichment (6-mer frequency, TF over GST control) | 1.35 fold enrichment (6-mer frequency, TF over GST control) | 1.32 fold enrichment (6-mer frequency, TF over GST control) | 1.2 fold enrichment (6-mer frequency, TF over GST control) | 1.33 fold enrichment (6-mer frequency, TF over GST control) | 1.28 fold enrichment (6-mer frequency, TF over GST control)
6 | AAAAAA | 1.29 fold enrichment (6-mer frequency, TF over GST control) | 1.28 fold enrichment (6-mer frequency, TF over GST control) | 1.3 fold enrichment (6-mer frequency, TF over GST control) | 1.2 fold enrichment (6-mer frequency, TF over GST control) | 1.32 fold enrichment (6-mer frequency, TF over GST control) | 1.45 fold enrichment (6-mer frequency, TF over GST control) | 1.52 fold enrichment (6-mer frequency, TF over GST control) | 1.4 fold enrichment (6-mer frequency, TF over GST control) | 1.41 fold enrichment (6-mer frequency, TF over GST control)
7 | CGGATA | 1.15 fold enrichment (6-mer frequency, TF over GST control) | 1.27 fold enrichment (6-mer frequency, TF over GST control) | 1.09 fold enrichment (6-mer frequency, TF over GST control) | 1.5 fold enrichment (6-mer frequency, TF over GST control) | 1.16 fold enrichment (6-mer frequency, TF over GST control) | 1.19 fold enrichment (6-mer frequency, TF over GST control) | 1.1 fold enrichment (6-mer frequency, TF over GST control) | 1.15 fold enrichment (6-mer frequency, TF over GST control) | 1.33 fold enrichment (6-mer frequency, TF over GST control)
